The supplement of paper PMC10849652
The full data set covers some 7,900 targets. This sample favours those with a hit. About 0.6% of all pairs of compound and target were hits. Values without a mark were called inactive.

Columns and labels:
Experiment in all cases: log2 fold change, soluble protein after heating vs DMSO (PISA); higher = thermal stabilisation; K562 cells, 10 uM, 30 min; active = over 0.2 and 3.5 SD of the protein, either way, in both replicates (recomputed)
[1] = compound: CC[C@@H]1C(=O)N(C)c2cnc(Nc3ccc(C(=O)NC4CCN(C)CC4)cc3OC)nc2N1C1CCCC1
In short: (§1)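 For each measurement, 10 μM compound was applied for 30 min to K562 cells at 2×10^6 cells/mL. Aliquots were heated for 3 min across 48°C-58°C, pooled, and extracted in PBS with 0.5% NP-40 at 4°C; the supernatant after 21,000xg for 90 min was soluble protein. This was quantified by TMTpro 16plex LC-MS/MS with channel sums equalised, and thermal stability was reported relative to control samples from duplicates, on a log2 fold-change scale.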

volasertib = compound: CC[C@@H]1C(=O)N(C)c2cnc(Nc3ccc(C(=O)N[C@H]4CC[C@H](N5CCN(CC6CC6)CC5)CC4)cc3OC)nc2N1C(C)C [volasertib]
In short: as §1

epoxomicin = compound: CC[C@H](C)[C@@H](C(=O)N[C@@H]([C@@H](C)O)C(=O)N[C@@H](CC(C)C)C(=O)[C@]1(CO1)C)NC(=O)[C@H]([C@@H](C)CC)N(C)C(=O)C [epoxomicin]
In short: as §1

[2] = compound: CCn1c(C(=O)N(C2CC2)C2CC2)cc2c3c(ncn3C)c(Nc3cc(C)n(C)n3)nc21
In short: as §1

[3] = compound: CCn1cc(-c2ccnc3[nH]c(-c4cccc(CN(C)C)c4)cc23)c(-c2ccc(NC(=O)N(C)C)cc2)n1
In short: as §1

[4] = compound: CN(C)CC(=O)Nc1ccc2[nH]c(=O)c3ccccc3c2c1
In short: as §1

rosiglitazone = compound: CN(CCOC1=CC=C(C=C1)C[C@H]2C(=O)NC(=O)S2)C3=CC=CC=N3 (racemic) [rosiglitazone]
In short: as §1

[5] = compound: CN1C2=C(C3=C1C(=O)N(N=C3)CC4=CC(=CC=C4)N)SC(=C2)S(=O)C
In short: as §1

[6] = compound: CN1CCC(CNc2ccc3ncc(-c4cccc(OC(F)(F)F)c4)n3n2)CC1
In short: as §1

saracatinib = compound: CN1CCN(CCOc2cc(OC3CCOCC3)c3c(Nc4c(Cl)ccc5c4OCO5)ncnc3c2)CC1 [saracatinib]
In short: as §1

sotrastaurin = compound: CN1CCN(c2nc(C3=C(c4c[nH]c5ccccc45)C(=O)NC3=O)c3ccccc3n2)CC1 [sotrastaurin]
In short: as §1

alvocidib = compound: CN1CC[C@H](c2c(O)cc(O)c3c(=O)cc(-c4ccccc4Cl)oc23)[C@H](O)C1 [alvocidib]
In short: as §1

Tubastatin A = compound: CN1CCc2c(c3ccccc3n2Cc2ccc(C(=O)NO)cc2)C1 [Tubastatin A]
In short: as §1

[7] = compound: CNC(=O)C1=CC=CC=C1NC2=NC(=NC=C2Cl)NC3=C(C=C(C=C3)N4CCOCC4)OC
In short: as §1

defactinib = compound: CNC(=O)c1ccc(Nc2ncc(C(F)(F)F)c(NCc3nccnc3N(C)S(C)(=O)=O)n2)cc1 [defactinib]
In short: as §1

rucaparib = compound: CNCc1ccc(-c2[nH]c3cc(F)cc4c3c2CCNC4=O)cc1 [rucaparib]
In short: as §1

[8] = compound: CNc1nc(-c2ccc3c(N)n[nH]c3c2)cc(N2C[C@@H](C(=O)NC3CCCCC3)CC[C@H]2C)n1
In short: as §1

encorafenib = compound: COC(=O)N[C@@H](C)CNc1nccc(-c2cn(C(C)C)nc2-c2cc(Cl)cc(NS(C)(=O)=O)c2F)n1 [encorafenib]
In short: as §1

[9] = compound: COC(=O)[C@H](CCSC)NC(=O)C1=C(C=C(C=C1)NC[C@H](CS)N)C2=CC=CC=C2
In short: as §1

[10] = compound: CC[C@H](C)N1C=C(C2=C(C=C(C=C21)C3=CN=C(C=C3)N4CCNCC4)C(=O)NCC5=C(C=C(NC5=O)C)C)C
In short: as §1

UniProt Q6ZVM7, sequence (Q6ZVM7 whole entry, looked up): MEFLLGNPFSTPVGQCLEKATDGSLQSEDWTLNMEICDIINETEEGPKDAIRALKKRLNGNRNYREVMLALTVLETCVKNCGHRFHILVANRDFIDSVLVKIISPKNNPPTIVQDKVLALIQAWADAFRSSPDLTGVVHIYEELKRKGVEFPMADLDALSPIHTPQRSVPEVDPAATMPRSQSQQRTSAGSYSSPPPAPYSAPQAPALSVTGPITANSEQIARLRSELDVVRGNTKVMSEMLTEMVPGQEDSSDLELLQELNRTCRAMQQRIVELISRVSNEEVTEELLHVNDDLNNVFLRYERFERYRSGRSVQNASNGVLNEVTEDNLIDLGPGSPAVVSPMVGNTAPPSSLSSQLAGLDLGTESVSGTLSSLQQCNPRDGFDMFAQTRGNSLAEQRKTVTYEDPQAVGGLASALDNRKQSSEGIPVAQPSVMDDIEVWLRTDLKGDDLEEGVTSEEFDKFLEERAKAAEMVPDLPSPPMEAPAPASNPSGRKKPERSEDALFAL
UniProt Q9HCN3, sequence (Q9HCN3 whole entry, looked up): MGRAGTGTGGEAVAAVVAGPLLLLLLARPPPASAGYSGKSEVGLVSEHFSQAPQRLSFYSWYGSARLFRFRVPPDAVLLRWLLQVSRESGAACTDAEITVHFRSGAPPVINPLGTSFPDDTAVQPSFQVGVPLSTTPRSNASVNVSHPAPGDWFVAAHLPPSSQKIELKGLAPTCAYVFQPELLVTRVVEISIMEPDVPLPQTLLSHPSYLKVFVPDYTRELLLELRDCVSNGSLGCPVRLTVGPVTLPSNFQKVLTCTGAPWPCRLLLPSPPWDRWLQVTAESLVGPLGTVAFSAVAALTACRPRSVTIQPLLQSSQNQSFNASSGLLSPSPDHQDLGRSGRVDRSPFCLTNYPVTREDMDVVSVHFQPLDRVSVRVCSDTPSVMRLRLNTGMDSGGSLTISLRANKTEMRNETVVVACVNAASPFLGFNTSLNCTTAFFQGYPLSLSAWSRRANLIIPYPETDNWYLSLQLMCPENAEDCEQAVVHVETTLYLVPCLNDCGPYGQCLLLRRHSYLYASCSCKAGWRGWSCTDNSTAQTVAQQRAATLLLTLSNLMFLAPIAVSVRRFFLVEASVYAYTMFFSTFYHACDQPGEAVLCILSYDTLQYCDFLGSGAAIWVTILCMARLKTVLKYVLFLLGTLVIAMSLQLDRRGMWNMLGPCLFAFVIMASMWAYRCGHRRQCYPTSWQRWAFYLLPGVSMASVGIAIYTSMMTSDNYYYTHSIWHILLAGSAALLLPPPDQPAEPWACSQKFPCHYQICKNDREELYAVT
UniProt Q9HCS7, sequence (Q9HCS7 whole entry, looked up): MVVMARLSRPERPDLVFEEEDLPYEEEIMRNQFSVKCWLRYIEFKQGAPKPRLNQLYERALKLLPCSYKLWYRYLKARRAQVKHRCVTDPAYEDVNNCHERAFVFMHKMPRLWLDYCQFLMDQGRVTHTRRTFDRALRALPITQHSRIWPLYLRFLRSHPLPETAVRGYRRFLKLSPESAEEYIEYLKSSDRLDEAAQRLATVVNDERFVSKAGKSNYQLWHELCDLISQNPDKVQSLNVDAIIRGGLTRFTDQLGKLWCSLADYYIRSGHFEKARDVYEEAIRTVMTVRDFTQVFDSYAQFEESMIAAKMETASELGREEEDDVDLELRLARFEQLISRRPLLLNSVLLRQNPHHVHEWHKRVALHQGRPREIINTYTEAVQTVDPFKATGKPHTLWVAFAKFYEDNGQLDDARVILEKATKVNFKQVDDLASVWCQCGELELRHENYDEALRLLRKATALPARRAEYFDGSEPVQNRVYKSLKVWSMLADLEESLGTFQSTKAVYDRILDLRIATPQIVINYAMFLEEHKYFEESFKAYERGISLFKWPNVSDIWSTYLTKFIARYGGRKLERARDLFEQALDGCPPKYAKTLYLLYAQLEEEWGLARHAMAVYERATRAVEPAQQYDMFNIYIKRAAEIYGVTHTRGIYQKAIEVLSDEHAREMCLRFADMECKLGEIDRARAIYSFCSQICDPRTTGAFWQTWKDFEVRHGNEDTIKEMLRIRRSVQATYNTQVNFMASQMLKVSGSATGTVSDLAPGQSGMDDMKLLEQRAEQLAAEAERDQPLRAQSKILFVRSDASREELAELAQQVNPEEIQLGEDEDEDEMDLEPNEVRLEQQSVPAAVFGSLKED
UniProt P30291, sequence (P30291 whole entry, looked up): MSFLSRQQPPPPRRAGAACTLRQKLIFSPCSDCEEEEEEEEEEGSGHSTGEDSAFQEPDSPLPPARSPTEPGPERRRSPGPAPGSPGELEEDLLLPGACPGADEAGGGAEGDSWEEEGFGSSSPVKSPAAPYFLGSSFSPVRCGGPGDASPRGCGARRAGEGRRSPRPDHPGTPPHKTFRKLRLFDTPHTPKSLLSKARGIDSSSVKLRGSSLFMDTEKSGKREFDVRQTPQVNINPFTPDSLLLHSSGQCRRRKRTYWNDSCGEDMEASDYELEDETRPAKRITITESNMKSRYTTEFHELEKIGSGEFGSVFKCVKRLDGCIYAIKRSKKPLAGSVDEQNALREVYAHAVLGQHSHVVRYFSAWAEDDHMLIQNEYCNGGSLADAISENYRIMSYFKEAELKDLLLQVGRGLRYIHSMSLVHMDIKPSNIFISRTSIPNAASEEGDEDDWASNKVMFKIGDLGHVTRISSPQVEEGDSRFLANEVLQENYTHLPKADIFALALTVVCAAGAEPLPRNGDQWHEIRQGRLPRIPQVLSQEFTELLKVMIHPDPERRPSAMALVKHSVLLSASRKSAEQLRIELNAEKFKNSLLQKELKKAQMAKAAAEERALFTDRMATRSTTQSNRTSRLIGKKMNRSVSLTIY
UniProt Q8N2K1, sequence (Q8N2K1 whole entry, looked up): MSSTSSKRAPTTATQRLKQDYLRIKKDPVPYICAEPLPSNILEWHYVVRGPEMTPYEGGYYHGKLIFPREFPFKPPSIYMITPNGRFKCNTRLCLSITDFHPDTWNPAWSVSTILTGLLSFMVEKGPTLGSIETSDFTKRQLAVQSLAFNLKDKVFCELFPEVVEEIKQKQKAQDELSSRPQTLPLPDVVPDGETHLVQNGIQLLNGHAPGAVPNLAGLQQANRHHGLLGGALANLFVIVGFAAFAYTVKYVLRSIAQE
UniProt Q9NVA4, sequence (Q9NVA4 whole entry, looked up): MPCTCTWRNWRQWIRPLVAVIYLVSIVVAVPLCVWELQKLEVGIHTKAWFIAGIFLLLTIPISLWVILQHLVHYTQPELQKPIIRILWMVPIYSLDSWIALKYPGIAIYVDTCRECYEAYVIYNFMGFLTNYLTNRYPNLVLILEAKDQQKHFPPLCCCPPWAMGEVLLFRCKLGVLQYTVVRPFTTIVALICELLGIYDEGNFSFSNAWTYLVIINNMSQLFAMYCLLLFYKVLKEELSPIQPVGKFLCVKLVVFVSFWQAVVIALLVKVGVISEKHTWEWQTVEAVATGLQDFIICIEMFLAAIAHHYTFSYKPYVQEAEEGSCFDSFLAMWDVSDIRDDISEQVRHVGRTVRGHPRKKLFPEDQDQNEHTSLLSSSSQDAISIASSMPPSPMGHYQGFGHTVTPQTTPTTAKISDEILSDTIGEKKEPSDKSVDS
UniProt Q96ET8, sequence (Q96ET8 whole entry, looked up): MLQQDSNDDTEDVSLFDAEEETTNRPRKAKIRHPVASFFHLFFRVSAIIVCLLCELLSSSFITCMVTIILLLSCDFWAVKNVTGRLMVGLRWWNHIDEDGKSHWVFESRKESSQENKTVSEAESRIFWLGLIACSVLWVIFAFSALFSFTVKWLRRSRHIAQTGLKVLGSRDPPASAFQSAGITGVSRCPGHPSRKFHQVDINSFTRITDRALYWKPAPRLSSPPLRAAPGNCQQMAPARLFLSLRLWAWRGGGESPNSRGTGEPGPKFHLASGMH
UniProt Q9NQZ2, sequence (Q9NQZ2 whole entry, looked up): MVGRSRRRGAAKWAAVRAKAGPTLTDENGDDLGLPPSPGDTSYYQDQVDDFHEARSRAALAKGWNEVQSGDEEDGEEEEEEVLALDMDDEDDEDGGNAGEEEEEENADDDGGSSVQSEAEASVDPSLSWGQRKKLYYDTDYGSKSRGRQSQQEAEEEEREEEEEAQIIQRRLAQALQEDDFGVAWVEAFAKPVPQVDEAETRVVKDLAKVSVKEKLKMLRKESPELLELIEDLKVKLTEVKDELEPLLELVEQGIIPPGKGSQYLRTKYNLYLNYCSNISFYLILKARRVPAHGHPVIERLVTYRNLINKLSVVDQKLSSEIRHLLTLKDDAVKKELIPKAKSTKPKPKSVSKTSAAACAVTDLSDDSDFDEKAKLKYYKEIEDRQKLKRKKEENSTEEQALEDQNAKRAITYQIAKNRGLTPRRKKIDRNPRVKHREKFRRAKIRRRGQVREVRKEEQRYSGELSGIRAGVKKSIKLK

Row | Target | log2 fold change [1] | log2 fold change (volasertib) | log2 fold change (epoxomicin) | log2 fold change [2] | log2 fold change [3] | log2 fold change [4] | log2 fold change (rosiglitazone) | log2 fold change [5] | log2 fold change [6] | log2 fold change (saracatinib) | log2 fold change (sotrastaurin) | log2 fold change (alvocidib) | log2 fold change (Tubastatin A) | log2 fold change [7] | log2 fold change (defactinib) | log2 fold change (rucaparib) | log2 fold change [8] | log2 fold change (encorafenib) | log2 fold change [9] | log2 fold change [10]
1 | UBE2J2 isoform 3 (UniProt Q8N2K1) | -0.07 | -0.157 | 0.254 | 0.047 | -0.418 | 0.04 | 0.068 | -0.055 | 0.122 | 0.07 | 0.044 | -0.226 | 0.091 | -0.114 | -0.061 | 0.081 | 0.055 | 0.014 | -0.053 | 
2 | TMEM184C (UniProt Q9NVA4) | -0.03 |  | 0.087 |  | 0.08 | -0.013 | 0.088 | -0.237 | -0.492 (active) | 0.022 | 0.139 | -0.123 | 0.022 |  | -0.049 | 0.028 | -0.182 | 0.051 | 0.118 | 0.033
3 | WARS1 (UniProt G3V5U1) | -0.03 |  | -0.237 |  |  |  | 0.554 |  |  |  | 0.315 |  |  |  |  | 0.228 |  | -0.451 |  | 
4 | WEE1 (UniProt P30291) |  | 0.07 | 0.203 | 0.003 | -0.209 | -0.103 | 0.072 | 0.046 | 0.195 | 0.068 | 0.007 | 0.084 | 0.117 | 0.075 | -0.029 |  | -0.052 |  | 0.082 | -0.028
5 | UTP20 (UniProt O75691) |  | 0.093 | -0.355 | 0.105 |  |  |  |  |  |  |  |  | -0.028 | -0.051 |  |  |  |  |  | 
6 | U2AF1L5 (UniProt P0DN76) | -0.289 |  |  | -0.303 |  | 0.138 | 0.04 | 0.112 |  | -0.013 |  |  | 0.072 | 0.084 | -0.409 | 0.236 | -0.023 | 0.23 | 0.107 | 0.045
7 | XAB2 (UniProt Q9HCS7) |  |  | 0.019 |  |  |  |  | 0.026 |  | 0.052 |  |  |  |  |  |  | 0.073 |  |  | 
8 | TOM1L2 (UniProt Q6ZVM7) |  |  | -0.035 | 0.09 |  | 0.127 |  | -0.071 |  | -0.02 | -0.091 | -0.357 (active) |  | -0.102 | -0.072 |  | -0.05 |  | 0.058 | -0.025
9 | WARS1 (UniProt G3V277) |  |  |  | -0.084 | 0.098 | -0.163 | 0.078 |  | -0.12 |  | 0.021 |  | 0.005 | -0.052 | 0 |  |  |  | 0.14 | -0.041
10 | WARS1 (UniProt G3V339) |  |  | -0.238 |  |  |  |  |  |  |  |  |  |  |  |  |  |  |  |  | 
11 | TUBA4A (UniProt C9JJQ8) | -0.115 | 0.099 |  |  |  | 0.09 | -0.078 | 0.114 |  | -0.148 | -0.084 | -0.191 | 0.147 |  | -0.215 | 0.186 | 0.131 | 0.078 | -0.055 | 
12 | TMEM8A (UniProt Q9HCN3) | -0.11 | 0.008 |  | 0.068 | -0.037 | -0.031 | 0.009 | 0.082 | -0.104 | 0.059 | -0.099 | -0.009 | 0.108 | -0.042 | -0.039 | 0.004 | 0.02 | 0.037 | -0.191 | -0.108
13 | TVP23C (UniProt Q96ET8) | 0.097 | 0.068 |  | 0.039 | -0.019 | -0.025 |  | 0 | -0.033 | 0.025 |  | -0.135 | 0 | 0.042 | 0.039 | -0.205 | 0.015 | 0.129 | 0.067 | 
14 | UTP3 (UniProt Q9NQZ2) | 0.067 | -0.012 | -0.376 | -0.007 | 0.236 | -0.052 | -0.41 | 0.165 | 0.092 | 0.232 | -0.1 | 0.173 | 0.067 | 0.094 | 0.104 | 0.238 | -0.106 | 0.23 | 0.051 | 
